# Test results reported in publication PMC11006913.
# Target: ALX4 (Homo sapiens, UniProt Q9H161 200-286, Q225E)
# Assay: PBM; 200 nM protein, PBS
# Settings: dsDNA, one strand shown
# Sequence of ALX4 (Q9H161 200-286 Q225E): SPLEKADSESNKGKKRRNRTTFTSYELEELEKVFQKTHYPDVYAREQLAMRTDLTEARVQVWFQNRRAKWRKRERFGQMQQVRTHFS
row,Sequence,binding signal
1,CCCGAAGG,"8.2 upbm affinity estimate (log intensity, higher = more binding, comparable within an allelic series)"

# Target: HOXA2 (Homo sapiens, UniProt O43364 129-215, R185T)
# Assay: PBM; 200 nM protein, PBS
# Settings: dsDNA, one strand shown
# Sequence of HOXA2 (Homo sapiens, UniProt O43364 129-215, R185T) (O43364 129-215 R185T): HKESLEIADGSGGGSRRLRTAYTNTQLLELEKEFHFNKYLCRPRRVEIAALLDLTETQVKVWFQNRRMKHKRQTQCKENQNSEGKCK
row,Sequence,binding signal
1,ATGAATGA,"9.4 upbm affinity estimate (log intensity, higher = more binding, comparable within an allelic series)"
2,CAGGCTTC,"7.14 upbm affinity estimate (log intensity, higher = more binding, comparable within an allelic series)"
3,CAGGAAGG,"6.96 upbm affinity estimate (log intensity, higher = more binding, comparable within an allelic series)"
4,CCCCCCAG,"6.72 upbm affinity estimate (log intensity, higher = more binding, comparable within an allelic series)"
5,GCCCCGAC,"7.21 upbm affinity estimate (log intensity, higher = more binding, comparable within an allelic series)"

# Target: HOXA4 (Homo sapiens, UniProt Q00056 201-287, R217L)
# Assay: PBM; 200 nM protein, PBS
# Settings: dsDNA, one strand shown
# Sequence of HOXA4 (Q00056 201-287 R217L): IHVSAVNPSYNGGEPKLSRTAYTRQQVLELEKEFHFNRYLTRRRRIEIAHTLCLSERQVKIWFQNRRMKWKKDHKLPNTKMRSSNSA
row,Sequence,binding signal
1,AGCCCGAG,"9.88 upbm affinity estimate (log intensity, higher = more binding, comparable within an allelic series)"
2,ATGAATGA,"11.1 upbm affinity estimate (log intensity, higher = more binding, comparable within an allelic series)"
3,CCGAGAGG,"9.77 upbm affinity estimate (log intensity, higher = more binding, comparable within an allelic series)"
4,GCCTCCCA,"9.83 upbm affinity estimate (log intensity, higher = more binding, comparable within an allelic series)"
5,CCCGACGC,"9.86 upbm affinity estimate (log intensity, higher = more binding, comparable within an allelic series)"
6,TAATTTGA,"11.4 upbm affinity estimate (log intensity, higher = more binding, comparable within an allelic series)"
7,CCCTCTCG,"9.86 upbm affinity estimate (log intensity, higher = more binding, comparable within an allelic series)"
8,GCGGACCC,"9.74 upbm affinity estimate (log intensity, higher = more binding, comparable within an allelic series)"
9,GGGGGAAC,"9.7 upbm affinity estimate (log intensity, higher = more binding, comparable within an allelic series)"
10,GATCCCCC,"9.87 upbm affinity estimate (log intensity, higher = more binding, comparable within an allelic series)"
11,GCCAAGCC,"9.8 upbm affinity estimate (log intensity, higher = more binding, comparable within an allelic series)"
12,ACCTTCGC,"9.99 upbm affinity estimate (log intensity, higher = more binding, comparable within an allelic series)"
13,CAGGCTTC,"9.71 upbm affinity estimate (log intensity, higher = more binding, comparable within an allelic series)"
14,CAGGAAGG,"9.68 upbm affinity estimate (log intensity, higher = more binding, comparable within an allelic series)"
15,CGCGCGCG,"9.88 upbm affinity estimate (log intensity, higher = more binding, comparable within an allelic series)"
16,GCACCACC,"9.72 upbm affinity estimate (log intensity, higher = more binding, comparable within an allelic series)"
17,CCCCACGG,"9.68 upbm affinity estimate (log intensity, higher = more binding, comparable within an allelic series)"

row,Sequence,binding signal
1,CAGCCTCC,"9.73 upbm affinity estimate (log intensity, higher = more binding, comparable within an allelic series)"
2,CCCCCCAG,"9.39 upbm affinity estimate (log intensity, higher = more binding, comparable within an allelic series)"
3,AGCCACGG,"9.72 upbm affinity estimate (log intensity, higher = more binding, comparable within an allelic series)"
4,GACCCTCC,"9.94 upbm affinity estimate (log intensity, higher = more binding, comparable within an allelic series)"
5,GCCGGCCC,"9.63 upbm affinity estimate (log intensity, higher = more binding, comparable within an allelic series)"
6,GCCCGGAC,"9.75 upbm affinity estimate (log intensity, higher = more binding, comparable within an allelic series)"
7,CCCCAGGC,"9.7 upbm affinity estimate (log intensity, higher = more binding, comparable within an allelic series)"
8,CCGGCAGG,"9.86 upbm affinity estimate (log intensity, higher = more binding, comparable within an allelic series)"
9,CCCTGGTC,"9.68 upbm affinity estimate (log intensity, higher = more binding, comparable within an allelic series)"
10,CCCGAGGG,"9.62 upbm affinity estimate (log intensity, higher = more binding, comparable within an allelic series)"
11,CCGAAGGC,"9.88 upbm affinity estimate (log intensity, higher = more binding, comparable within an allelic series)"
12,CCGGACGG,"9.81 upbm affinity estimate (log intensity, higher = more binding, comparable within an allelic series)"
13,CCCCCTTC,"9.27 upbm affinity estimate (log intensity, higher = more binding, comparable within an allelic series)"
14,CCCGAAGG,"9.81 upbm affinity estimate (log intensity, higher = more binding, comparable within an allelic series)"
15,GAGGTTGC,"9.7 upbm affinity estimate (log intensity, higher = more binding, comparable within an allelic series)"
16,GCCCCGAC,"9.94 upbm affinity estimate (log intensity, higher = more binding, comparable within an allelic series)"

# Target: T1, SIX6 (Homo sapiens, UniProt O95475 114-200, T139Q)
# T1 sequence: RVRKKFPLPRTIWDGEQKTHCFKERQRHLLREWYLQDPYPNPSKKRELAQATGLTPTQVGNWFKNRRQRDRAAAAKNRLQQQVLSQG
# Assay: PBM; 200 nM protein, PBS
# Settings: dsDNA, one strand shown
row,Sequence,binding signal
1,GGATCACA,"11.2 upbm affinity estimate (log intensity, higher = more binding, comparable within an allelic series)"
2,AGGGATCA,"11.1 upbm affinity estimate (log intensity, higher = more binding, comparable within an allelic series)"
3,GATCCCCC,"11.1 upbm affinity estimate (log intensity, higher = more binding, comparable within an allelic series)"
4,AGTGATCC,"11.2 upbm affinity estimate (log intensity, higher = more binding, comparable within an allelic series)"
5,CAGATATC,"11.1 upbm affinity estimate (log intensity, higher = more binding, comparable within an allelic series)"

# Target: HOXC9 (Homo sapiens, UniProt P31274 178-260)
# Assay: PBM; 200 nM protein, PBS
# Settings: dsDNA, one strand shown
# Sequence of HOXC9 (Homo sapiens, UniProt P31274 178-260) (P31274 178-260): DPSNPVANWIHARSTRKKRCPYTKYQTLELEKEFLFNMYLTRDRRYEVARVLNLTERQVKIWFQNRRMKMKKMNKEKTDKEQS
row,Sequence,binding signal
1,AGCCCGAG,"9.62 upbm affinity estimate (log intensity, higher = more binding, comparable within an allelic series)"
2,ATGAATGA,"11 upbm affinity estimate (log intensity, higher = more binding, comparable within an allelic series)"
3,CCGAGAGG,"9.42 upbm affinity estimate (log intensity, higher = more binding, comparable within an allelic series)"
4,GCCTCCCA,"9.69 upbm affinity estimate (log intensity, higher = more binding, comparable within an allelic series)"
5,CCCGACGC,"9.54 upbm affinity estimate (log intensity, higher = more binding, comparable within an allelic series)"
6,CAGGCTTC,"9.43 upbm affinity estimate (log intensity, higher = more binding, comparable within an allelic series)"
7,AGCCACGG,"9.71 upbm affinity estimate (log intensity, higher = more binding, comparable within an allelic series)"
8,GACCCTCC,"9.69 upbm affinity estimate (log intensity, higher = more binding, comparable within an allelic series)"
9,CCCGAGGG,"9.55 upbm affinity estimate (log intensity, higher = more binding, comparable within an allelic series)"
10,CCGGACGG,"9.65 upbm affinity estimate (log intensity, higher = more binding, comparable within an allelic series)"

# Target: MSX2 (Homo sapiens, UniProt P35548 130-214, R199I)
# Assay: PBM; 200 nM protein, PBS
# Settings: dsDNA, one strand shown
# Sequence of MSX2 (P35548 130-214 R199I): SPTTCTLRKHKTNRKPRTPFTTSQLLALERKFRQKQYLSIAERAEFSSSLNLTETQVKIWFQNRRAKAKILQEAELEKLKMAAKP
row,Sequence,binding signal
1,TAATTTGA,"12.2 upbm affinity estimate (log intensity, higher = more binding, comparable within an allelic series)"
2,CGCGCGCG,"9.61 upbm affinity estimate (log intensity, higher = more binding, comparable within an allelic series)"
3,CCCCCCAG,"9.41 upbm affinity estimate (log intensity, higher = more binding, comparable within an allelic series)"
4,GCCCGGAC,"9.48 upbm affinity estimate (log intensity, higher = more binding, comparable within an allelic series)"

# Target: ALX1 (Homo sapiens, UniProt Q15699 118-204, L144V)
# Assay: PBM; 200 nM protein, PBS
# Settings: dsDNA, one strand shown
# Sequence of ALX1 (Homo sapiens, UniProt Q15699 118-204, L144V) (Q15699 118-204 L144V): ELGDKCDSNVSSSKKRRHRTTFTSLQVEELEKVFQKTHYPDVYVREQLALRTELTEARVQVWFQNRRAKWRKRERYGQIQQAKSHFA
row,Sequence,binding signal
1,CCGAGAGG,"6.38 upbm affinity estimate (log intensity, higher = more binding, comparable within an allelic series)"
2,CAGCCTCC,"6.61 upbm affinity estimate (log intensity, higher = more binding, comparable within an allelic series)"
3,CCGGACGG,"6.5 upbm affinity estimate (log intensity, higher = more binding, comparable within an allelic series)"

# Target: ALX3 (Homo sapiens, UniProt O95076 139-225, N203Q)
# Assay: PBM; 200 nM protein, PBS
# Settings: dsDNA, one strand shown
# Sequence of ALX3 (O95076 139-225 N203Q): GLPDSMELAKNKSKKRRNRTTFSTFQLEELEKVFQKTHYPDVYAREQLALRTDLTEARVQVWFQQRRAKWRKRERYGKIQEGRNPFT
row,Sequence,binding signal
1,CAGCCTCC,"7.63 upbm affinity estimate (log intensity, higher = more binding, comparable within an allelic series)"
2,AGCCACGG,"7.72 upbm affinity estimate (log intensity, higher = more binding, comparable within an allelic series)"
3,CCGGCAGG,"7.82 upbm affinity estimate (log intensity, higher = more binding, comparable within an allelic series)"
4,CCGGACGG,"7.77 upbm affinity estimate (log intensity, higher = more binding, comparable within an allelic series)"
5,CCCCCTTC,"7.42 upbm affinity estimate (log intensity, higher = more binding, comparable within an allelic series)"

# Target: T2, PAX4 (Homo sapiens, UniProt O43316 9-242, R200Q)
# T2 sequence: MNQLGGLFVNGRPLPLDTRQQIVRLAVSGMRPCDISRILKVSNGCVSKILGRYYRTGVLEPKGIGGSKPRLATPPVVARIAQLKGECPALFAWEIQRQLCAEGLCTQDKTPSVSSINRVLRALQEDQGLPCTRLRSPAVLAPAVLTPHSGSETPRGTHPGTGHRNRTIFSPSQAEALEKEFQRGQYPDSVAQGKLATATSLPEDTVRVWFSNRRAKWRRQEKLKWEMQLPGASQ
# Assay: PBM; 200 nM protein, PBS
# Settings: dsDNA, one strand shown
row,Sequence,binding signal
1,TAATTTGA,"11.9 upbm affinity estimate (log intensity, higher = more binding, comparable within an allelic series)"
2,GCACCACC,"9.35 upbm affinity estimate (log intensity, higher = more binding, comparable within an allelic series)"
3,CCCTGGTC,"9.25 upbm affinity estimate (log intensity, higher = more binding, comparable within an allelic series)"

# Target: HOXC9 (Homo sapiens, UniProt P31274 178-260, R193K)
# Assay: PBM; 200 nM protein, PBS
# Settings: dsDNA, one strand shown
# Sequence of HOXC9 (Homo sapiens, UniProt P31274 178-260, R193K) (P31274 178-260 R193K): as the sequence (P31274 178-260) above, with R16K counted along it
row,Sequence,binding signal
1,AGCCCGAG,"9.59 upbm affinity estimate (log intensity, higher = more binding, comparable within an allelic series)"
2,ATGAATGA,"11.2 upbm affinity estimate (log intensity, higher = more binding, comparable within an allelic series)"
3,CCGAGAGG,"9.45 upbm affinity estimate (log intensity, higher = more binding, comparable within an allelic series)"
4,GCCTCCCA,"9.59 upbm affinity estimate (log intensity, higher = more binding, comparable within an allelic series)"
5,CCCGACGC,"9.42 upbm affinity estimate (log intensity, higher = more binding, comparable within an allelic series)"
6,CAGGCTTC,"9.37 upbm affinity estimate (log intensity, higher = more binding, comparable within an allelic series)"
7,AGCCACGG,"9.61 upbm affinity estimate (log intensity, higher = more binding, comparable within an allelic series)"
8,GACCCTCC,"9.67 upbm affinity estimate (log intensity, higher = more binding, comparable within an allelic series)"
9,CCCGAGGG,"9.54 upbm affinity estimate (log intensity, higher = more binding, comparable within an allelic series)"
10,CCGGACGG,"9.6 upbm affinity estimate (log intensity, higher = more binding, comparable within an allelic series)"

# Target: HOXA2 (Homo sapiens, UniProt O43364 129-215, R185K)
# Assay: PBM; 200 nM protein, PBS
# Settings: dsDNA, one strand shown
# Sequence of HOXA2 (Homo sapiens, UniProt O43364 129-215, R185K) (O43364 129-215 R185K): as the sequence (O43364 129-215 R185T) above, with T57K counted along it
row,Sequence,binding signal
1,ATGAATGA,"11.9 upbm affinity estimate (log intensity, higher = more binding, comparable within an allelic series)"
2,CAGGCTTC,"10.5 upbm affinity estimate (log intensity, higher = more binding, comparable within an allelic series)"
3,CAGGAAGG,"10.3 upbm affinity estimate (log intensity, higher = more binding, comparable within an allelic series)"
4,CCCCCCAG,"9.81 upbm affinity estimate (log intensity, higher = more binding, comparable within an allelic series)"
5,GCCCCGAC,"10.4 upbm affinity estimate (log intensity, higher = more binding, comparable within an allelic series)"

# Target: ALX1 (Homo sapiens, UniProt Q15699 118-204, L144R)
# Assay: PBM; 200 nM protein, PBS
# Settings: dsDNA, one strand shown
# Sequence of ALX1 (Homo sapiens, UniProt Q15699 118-204, L144R) (Q15699 118-204 L144R): as the sequence (Q15699 118-204 L144V) above, with V27R counted along it
row,Sequence,binding signal
1,CCGAGAGG,"6.33 upbm affinity estimate (log intensity, higher = more binding, comparable within an allelic series)"
2,CAGCCTCC,"6.48 upbm affinity estimate (log intensity, higher = more binding, comparable within an allelic series)"
3,CCGGACGG,"6.53 upbm affinity estimate (log intensity, higher = more binding, comparable within an allelic series)"
